# Measurements published in article PMC4336329 (PLoS ONE, 2015).
# Among all 310,000 compounds or so, about 14,000 (4.5%) showed an effect of 50% or more. Effects have a minus sign here. The list comes from a sample in which strong results are over-represented; it also holds similar structures and randomly drawn compounds.
# Molecular target: human ether-à-go-go-related gene (hERG) potassium channel (human, UniProt Q12809)
# Assay: primary screen, population patch clamp on CHO cells stably expressing hERG; higher = less effect of the substance
# 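Further: peak tail current of the secondary pulse compared with the same well before compound.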
# Chain of human ether-à-go-go-related gene (hERG) potassium channel (Q12809 whole entry, looked up): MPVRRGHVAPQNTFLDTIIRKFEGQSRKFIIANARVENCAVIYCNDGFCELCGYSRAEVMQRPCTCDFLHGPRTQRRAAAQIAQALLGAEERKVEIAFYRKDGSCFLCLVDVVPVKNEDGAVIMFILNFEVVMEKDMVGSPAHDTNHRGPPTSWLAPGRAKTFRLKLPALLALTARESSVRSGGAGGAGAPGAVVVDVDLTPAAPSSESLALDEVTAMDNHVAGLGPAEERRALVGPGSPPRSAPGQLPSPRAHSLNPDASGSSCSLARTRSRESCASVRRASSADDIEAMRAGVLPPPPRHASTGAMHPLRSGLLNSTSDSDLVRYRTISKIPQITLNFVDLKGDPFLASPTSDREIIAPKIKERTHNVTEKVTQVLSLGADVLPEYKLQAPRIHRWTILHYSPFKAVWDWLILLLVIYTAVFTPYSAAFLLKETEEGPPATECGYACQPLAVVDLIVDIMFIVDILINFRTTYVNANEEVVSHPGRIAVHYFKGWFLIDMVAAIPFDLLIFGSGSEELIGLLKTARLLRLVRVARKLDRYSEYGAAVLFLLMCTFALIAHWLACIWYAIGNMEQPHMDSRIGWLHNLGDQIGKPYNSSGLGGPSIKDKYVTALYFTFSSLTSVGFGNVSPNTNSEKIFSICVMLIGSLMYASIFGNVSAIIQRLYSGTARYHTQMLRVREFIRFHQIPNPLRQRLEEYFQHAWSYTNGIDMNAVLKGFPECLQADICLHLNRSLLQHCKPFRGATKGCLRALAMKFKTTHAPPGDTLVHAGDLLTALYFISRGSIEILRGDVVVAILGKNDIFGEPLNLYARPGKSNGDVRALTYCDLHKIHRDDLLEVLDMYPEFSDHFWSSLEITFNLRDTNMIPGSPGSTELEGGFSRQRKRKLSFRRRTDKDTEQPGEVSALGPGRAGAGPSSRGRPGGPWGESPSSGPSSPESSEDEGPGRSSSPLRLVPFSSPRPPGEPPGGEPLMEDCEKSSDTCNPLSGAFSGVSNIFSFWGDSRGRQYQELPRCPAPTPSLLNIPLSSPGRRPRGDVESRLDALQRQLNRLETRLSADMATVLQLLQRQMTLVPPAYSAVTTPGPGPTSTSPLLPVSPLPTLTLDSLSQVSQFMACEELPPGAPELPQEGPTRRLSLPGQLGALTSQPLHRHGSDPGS
row,Structure (SMILES),"hERG current change (%, negative = inhibition) at 10uM [%]"
1,CCCCNC(=O)C(CC)(ONc1ccccc1C(F)(F)F)c1ccccc1 (stereo not shown),6.19
2,Cc1ccc(-c2nn(C)c(=O)c3ccccc23)cc1S(=O)(=O)NCCN1CCOCC1,-2.69
3,CC(C)Cc1nnc(NC(=O)CCC(=O)N2CCC(C)CC2)s1,0.442
4,O=[N+]([O-])c1ccc(-c2c(-c3ccccc3)ncc3cc(F)ccc23)cc1,1.58
5,COc1ccccc1NS(=O)(=O)c1ccc(NC(=O)c2nc3nc(C)cc(C(F)F)n3n2)cc1,-13.8
6,Cc1cc(NC(=O)Cn2nnc(-c3ccccc3NC(=O)c3ccccc3F)n2)no1,12.5
7,Cn1c(=O)c2c(nc(CN3CCN(c4cccc(Cl)c4)CC3)n2CCc2ccccc2)n(C)c1=O,-20.1
8,O=C(CCNNC(=O)c1ccncc1)NCc1ccccc1,9.98
9,CC(C)n1cc(CN2CCC(C(=O)Nc3ccc(Oc4ccccc4F)cc3)CC2)cn1,-76.1
10,O=C(C1=C[C@@H](c2csc3ccccc23)C[C@@H](OCc2ccc(CO)cc2)O1)N1CCN(Cc2ccc3c(c2)OCO3)CC1,1.69
11,CCOC(=O)c1sc(NC(=O)CSc2nccc(C)n2)c(C#N)c1C,-4.68
12,COc1cc(NS(=O)(=O)c2ccc(NC(=O)C34CC5CC(CC(C5)C3)C4)cc2)ncn1,-4.59
13,Cc1ccc(Cn2nc(C)c3cc(C(=O)OCC(N)=O)sc32)cc1,7.64
14,COC(=O)c1cccc(-c2ccc(/C=N/N3C(=O)C4C5C=CC(C6CC56)C4C3=O)o2)c1 (stereo not shown),-8.32
15,Cc1cc(/C=C2\Cc3ccccc3C2=O)c(C)n1-c1ccccc1,1.62
16,CN(CCc1ccccn1)C(=O)c1ccc(OC2CCN(Cc3ccccn3)CC2)cc1,4.04
17,CCN(C(=O)COC(=O)c1ccc2ccccc2c1)c1c(N)n(Cc2ccccc2)c(=O)[nH]c1=O,14.1
18,Nc1nc(CN2CCN(C(c3ccccc3)c3ccccc3)CC2)nc(Nc2ccccc2)n1,-18.4
19,O=C(CCCNC(=O)c1ccc(Cl)cc1)Nc1ccc(F)c(S(=O)(=O)N2CCOCC2)c1,-33.6
20,CSc1nc(N)n2nc(-c3ccc(Cl)cc3)cc2n1,5.44
21,Cc1cc(Cl)c(S(=O)(=O)NC2CCCC2)cc1OCC(=O)NC1CCCCC1,-7.18
22,CCN(C(=O)COC(=O)C1CCN(S(=O)(=O)c2ccc(C)c(C)c2)CC1)C1CCS(=O)(=O)C1 (stereo not shown),-7.82
23,O=C(Nc1ccccc1O)c1cccc(S(=O)(=O)N2CCOCC2)c1,17.7
24,Cc1ccc(N=C2NC(=O)C(CO)(CO)S2)cc1,16.1
25,Cc1ccc(S(=O)(=O)N2CCCCC2)cc1C(=O)NCCCN1CCOCC1,16.7
26,COc1cccc(CNC(=O)C(C)n2nc(C)n3c(cc4occc43)c2=O)c1 (stereo not shown),7.17
27,CCCN(C(=O)c1cc(Cl)nc2ccccc12)C1CCS(=O)(=O)C1 (stereo not shown),9.75
28,O=C(Nc1cc(Oc2ccccc2)cc([N+](=O)[O-])c1)C12CC3CC(C1)CC(n1cnc(Cl)n1)(C3)C2,13.9

row,Structure (SMILES),"hERG current change (%, negative = inhibition) at 10uM [%]"
1,CCC1CCCCN1C(=O)CCn1c(=O)oc2ccccc21 (stereo not shown),-17.7
2,CN1CCN(CC(=O)Nc2ccccc2Sc2ccccc2)CC1.O=C(O)C(=O)O,-65.3
3,CC1=C(C(N)=O)C(c2cccs2)n2nc(-c3cccc(Cl)c3)nc2N1 (stereo not shown),-24.9
4,COc1ccc(NC2C=CS(=O)(=O)C2)cc1 (stereo not shown),0.937
5,CN1CCN(c2ccccc2NC(=O)Cc2ccc(Cl)cc2)CC1,-73.4
6,CSc1ccc(CCNC(=O)c2cc(-c3ccccc3)c(N3CCOCC3)s2)cc1,-1.02
7,CCOc1ccc(C(=O)Nc2nnc(SCC(=O)NCC3CCCO3)s2)cc1OCC (stereo not shown),9.52
8,O=C(NC1CCN(Cc2ccccc2)CC1)C1CCN(S(=O)(=O)c2ccc(Cl)cc2)CC1,-73.2
9,CCCCC(=O)Nc1cc(OCC)c(NC(=O)c2ccccc2[N+](=O)[O-])cc1OCC,-4.27
10,COc1ccc([C@H]2CC(=O)C=C(c3ccc4ncccc4c3)C2)cc1,-3.25
11,CCc1cc2c(=O)n(Cc3ccco3)c(SCC(=O)NC3CCS(=O)(=O)C3)nc2s1 (stereo not shown),-72.2
12,COc1ccccc1/C=C(/NC(=O)c1ccccc1)C(=O)NCCN1CCOCC1,15.5
13,CCCCN(C)CCn1c(=S)[nH]c2cc(OCC)c(OCC)cc2c1=O,-55.8
14,O=C1N=C(N2CCN(c3cccc4ccccc34)CC2)S/C1=C/c1cccs1,11.9
15,COc1ccc(/C=N/NC(=O)c2ccco2)cc1Cn1nc(C)cc1C,-2.47
16,COc1cc(NC(=O)Nc2ccc3c(c2)OCO3)cc(OC)c1OC,31.4
17,O=C(NCC(=O)N(c1ccccc1)C(C(=O)NC1CCCCC1)c1ccncc1)c1ccco1 (stereo not shown),5.92
18,COc1ccc(OCC(O)Cn2c(N3CCCCC3)nc3c2c(=O)[nH]c(=O)n3C)cc1 (stereo not shown),-5.73
19,COc1ccccc1OCC(=O)NCCc1nc2ccccc2[nH]1,2.13
20,COc1ccccc1NC(=O)CC1CCCC1,15.4
21,CCOC(=O)c1ccc(NC(=O)CN(C)S(=O)(=O)c2ccc(OC)cc2)cc1,6.82
22,COc1ccc(CN2CCN(c3ccccc3OC)CC2)c(OC)c1.O=C(O)C(=O)O,-64.2
23,COc1cc(Cl)c(C)cc1NC(=O)CN1CCN(C(=O)C2CC2)CC1,-59.6
24,COCCNC(=O)c1ccccc1NS(=O)(=O)c1ccc(Br)s1,0.678
25,CCCc1cnc(NCCNCC(O)COc2ccc(Cl)c(Cl)c2)nc1 (stereo not shown),-71.2
26,CCCCOC(=O)Cn1c(=N)n(CCN(CC)CC)c2ccccc21,-52.3
27,CC1(C)CC(=O)C2=C(C1)OC(N)=C(C#N)C21CCN(C(=O)OCc2ccccc2)CC1,-2.49
